NS1 function inh: blocks influenza NS1 protein function; Potency, µM (top dose mostly 46.1 µM); 270,000 compounds, 0.4% hits; AID 2326; calls by dose curve; note: actives are rising curves; nearly all actives have a fitted effect of over 50% in size
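Growth recovery, yeast-based: influenza A NS1 expressed in S. cerevisiae causes slow growth, and suppressors are detected by OD600. The parent strain without NS1 is used as positive control.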
Cycloheximide cs: counter-screen hit for Shiga toxin inhibitors, cycloheximide; cell reporter, cycloheximide protein synthesis inhibition counterscreen; max response, %; 300,000 compounds, 12% hits; in the data active = max response mostly above about 13%, no sharp cut-off; inactive = mostly below about 14%; note: read at 38.3 µM for the half of the compounds with a filed dose
Pf growth 48h: P. falciparum growth inhibition at 48 hours (one generation). AID 504832. P. falciparum luciferase growth in erythrocytes, 48 h. Potency, µM (doses to about 28.7 µM), hits mostly inhibitors. 310,000 compounds, 5.9% hits
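Here the parasites carry a stable luciferase gene and grow inside erythrocytes in Albumax-based RPMI medium with compound for one erythrocytic cycle. Activity is scored as loss of luminescent signal.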
Pf growth 96h: inhibits malaria parasite growth, 96 h. P. falciparum luciferase reporter growth, 96 h. Potency, µM (doses to about 28.7 µM), actives largely listed as inhibitors. 320,000 compounds, 6.9% hits
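P. falciparum expressing integrated firefly luciferase, in erythrocytes at 2% hematocrit, 0.05% parasitemia, incubated with compounds 96 h at 37 C, 5% CO2. Growth inhibition read as loss of luminescence; two-generation exposure targets delayed-death apicoplast inhibitors.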
SARS PLP yeast: SARS-CoV PLP inhibition in yeast; AID 485353; Potency, µM (top dose mostly 32.9 µM), hits mostly activators; S. cerevisiae expressing SARS-CoV PLpro, growth rescue; 330,000 compounds, 0.19% hits; calls by dose curve; note: nearly all actives have a fitted effect of over 55% in size
Shiga toxin inh: Shiga toxin inhibition. Vero cells, Shiga toxin protein synthesis inhibition reporter. inhibition, % at 38.7 µM. 290,000 compounds, 9.2% hits; in the data active = inhibition mostly above about 28%, no sharp cut-off; inactive = mostly below about 43%
Of the large screens only hits and unclear results are named; the others gave an inactive call. Only some compounds are listed: those with a hit (about 21% of all), similar ones and a draw of the others. Unless noted, calls come from the whole dose curve; as a rule, active = well fitted inhibition curve with a large enough effect; inconclusive = small, poorly fitted or top-dose-only effect, or another doubt; inactive = no such curve, though single readings can be large or run the other way.

CCN1CCc2c(C#N)c(N3CCOCC3)nc(NCc3ccccc3)c2C1	none (no result: Pf growth 48h)
CCCCNC(=O)c1cc2c(C)cc(C)cc2[nH]1	Pf growth 48h inconclusive
CCCCNC(=O)Cn1cnc2sc(C)c(S(=O)(=O)N3CCN(c4ccccc4OC)CC3)c2c1=O	Pf growth 96h inconclusive
Nc1nc(Nc2ccccc2)nc(C(F)(F)F)n1	Cycloheximide cs 30, Pf growth 96h 7.4µM
Cc1nnc(SCCn2c(N3CCCCCC3)nc3c2c(=O)[nH]c(=O)n3C)s1	none
O=C(NO)c1ccc(OC(F)F)cc1	NS1 function inh inconclusive, Pf growth 48h 10µM, Pf growth 96h inconclusive
C/C(=N\O)c1ccc2c(c1)CC(C)O2 (centres undefined)	Cycloheximide cs 13.3
C=C(CCC12O[C@H](C(=O)O)[C@@](O)(C(=O)O)[C@](C(=O)O)(O1)[C@H](OC(=O)/C=C/[C@@H](C)C[C@@H](C)CC)[C@H]2O)[C@@H](OC(C)=O)[C@H](C)Cc1ccccc1	none (no result: NS1 function inh, Pf growth 48h, Pf growth 96h, SARS PLP yeast)
CC(Oc1ccc(F)cc1)C(=O)Nc1cc(C(F)(F)F)ccc1-n1cncn1 (centres undefined)	Pf growth 48h 0.59µM, Pf growth 96h 0.41µM (no result: NS1 function inh, Cycloheximide cs, Shiga toxin inh)
COC(=O)c1ccc(COc2ccccc2[N+](=O)[O-])o1	Cycloheximide cs 45.3, Shiga toxin inh 72.7
COc1cc(Cl)c(C)cc1NC(=O)CNC(=O)Cn1cnc2ccccc2c1=O	Pf growth 96h inconclusive
COc1ccc(OC)c(NC(=O)C2CC(=O)N(Cc3ccco3)C2)c1 (centres undefined)	Pf growth 48h inconclusive (no result: NS1 function inh, Cycloheximide cs, Shiga toxin inh)
COCCNc1c(-c2ccc(OC)cc2)nc2ccc(Cl)cn12	Shiga toxin inh 62
COc1cc(-n2nnnc2SCC(=O)N2CCN(c3ccc(F)cc3)CC2)c(OC)cc1Cl	Pf growth 48h 15µM (no result: Pf growth 96h)
CN(C)c1ccc(NC(=S)c2ccccn2)cc1	none
N#Cc1ccc(Oc2ccc(/C=N/O)cn2)cc1	none
Cc1ccc(NC(=O)C2CCN(S(=O)(=O)c3ccc4c(c3)NC(=O)CO4)CC2)cc1	Pf growth 48h inconclusive, Pf growth 96h 13.1µM
O=[N+]([O-])c1ccc(Oc2ccc(-c3cnc4ccccc4n3)cc2[N+](=O)[O-])cc1	Cycloheximide cs 21, Shiga toxin inh 40
CCC(CO)NCc1cc(OC)c(OCC(=O)NCCc2ccccc2)cc1Br (centres undefined)	Pf growth 48h inconclusive, Pf growth 96h 4.1µM
CC(=O)NCCC1CCCCN1C(=O)c1cc(COc2cc(C)ccc2C)on1 (centres undefined)	Cycloheximide cs 45, Shiga toxin inh 101
CN(C)C1=NC[C@H](Cc2ccccc2)N1CCCC1CCCCC1	Pf growth 48h 7.4µM, Pf growth 96h 5.2µM (no result: NS1 function inh, Cycloheximide cs, Shiga toxin inh)
O=S(=O)(c1ccccc1)c1nc(-c2ccco2)oc1N1CCCCC1	Pf growth 48h inconclusive, Pf growth 96h inconclusive
O=C(Nc1ccc(NC(=O)C2CCCCC2)nc1)c1cccs1	Cycloheximide cs 34.7, Pf growth 48h inconclusive, Shiga toxin inh 64.6
CC1(C)Cc2cccc(OCC(=O)N3CCN(S(=O)(=O)c4ccccc4)CC3)c2O1	Pf growth 48h inconclusive, Pf growth 96h 4.7µM
Cc1ccc(C)c(NC(=O)CCC(=O)NNS(=O)(=O)c2ccc(Cl)cc2)c1	none (no result: NS1 function inh, Cycloheximide cs, Shiga toxin inh)
COc1ccc(CCNC(=O)C2CCCN(S(=O)(=O)c3cc(C)ccc3OC)C2)cc1OC (centres undefined)	Pf growth 48h 12µM, Pf growth 96h 5.2µM
C=CCOn1c(=O)c(-c2ccc(C)cc2)[n+]([O-])c2ccccc21	none
COc1ccccc1Sc1ccccc1/C=N/NC(N)=O	Pf growth 96h inconclusive (no result: NS1 function inh)
COC(=O)CC1(C(=O)OC)Oc2ccc(Br)cc2C(=O)N1c1ccc(Br)cc1Cl (centres undefined)	Pf growth 48h inconclusive, Pf growth 96h 11.7µM
COc1ccc(CN2CCC(n3nccc3NC(=O)c3ccc4c(c3)OCO4)CC2)cc1C	Pf growth 48h 12µM
CN(c1ccc([N+](=O)[O-])cc1C(=O)Nc1ccccc1)C1CCCCC1	Pf growth 96h inconclusive
CN(C)CCNc1oc(COc2ccc(-c3ccccc3)cc2)nc1C#N	Pf growth 48h inconclusive (no result: Pf growth 96h)
CC1=NN(c2ccc(Br)cc2)C(=O)/C1=C/c1ccc(-c2ccccc2C(=O)O)o1	none (no result: Shiga toxin inh)
COC(=O)C1C(O)=C(C(C)=Nc2cccc3ccccc23)C(=O)CC1(C)C (centres undefined)	none
O=C(CN1CCN(S(=O)(=O)c2ccccc2F)CC1)N1CCc2ccccc2C1	none (no result: NS1 function inh, Cycloheximide cs, Pf growth 48h, Pf growth 96h, Shiga toxin inh)
C[C@H](NC(=O)[C@@H](Cc1c[nH]c2ccccc12)NC(=O)[C@@H](N)Cc1cnc[nH]1)C(=O)N[C@@H](Cc1c[nH]c2ccccc12)C(=O)N[C@H](Cc1ccccc1)C(=O)N[C@@H](CCCCN)C(N)=O	none (no result: NS1 function inh, Pf growth 48h, Pf growth 96h, SARS PLP yeast)
C[C@H](NC(=O)CCCOc1ccc(Cl)cc1Cl)c1nnc2ccccn12	none
CCOC(=O)c1c(-c2ccc(OC)cc2)csc1NC(=O)CSc1ccccc1	Pf growth 96h 13µM (no result: Pf growth 48h)
O=C(Cc1ccccc1[N+](=O)[O-])NCc1ccc2c(c1)OCO2	Cycloheximide cs 58, Shiga toxin inh 69
CN(CCCC(=O)Nc1ccccc1)S(=O)(=O)c1ccc(Cl)cc1	none
Nc1nncn1C(=O)CCc1ccccc1	Cycloheximide cs 9.3 (no result: Pf growth 96h)
CC(=O)Nc1c(I)c(C(=O)O)c(I)c(N(C)C(C)=O)c1I	none (no result: NS1 function inh, Cycloheximide cs, SARS PLP yeast, Shiga toxin inh)
O=C(CN1C(=O)c2ccccc2C1=O)OCC(=O)N1CCCCC1	none (no result: NS1 function inh, Cycloheximide cs, Pf growth 48h, Pf growth 96h, Shiga toxin inh)
Cc1ocnc1C(=O)Nc1ccc(Cl)cc1	Cycloheximide cs 44, Shiga toxin inh 122
CCC(Oc1ccccc1)C(=O)Nc1nc2ccccc2[nH]1 (centres undefined)	Cycloheximide cs 21
Cc1ccc(C(=O)CC(=O)COc2ccc(Cl)cc2)cc1	Cycloheximide cs 17.5, Pf growth 48h inconclusive
O=C(Nc1nnc(-c2ccc3c(c2)OCCO3)o1)c1ccc(Cc2ccccc2)cc1	none (no result: Pf growth 48h)
CCN(Cc1ccccc1)C(c1ccc(C)cc1)c1nnnn1C(C)(C)CC (centres undefined)	Pf growth 48h 13µM
COC(=O)[C@@H]1CC[C@H](C)[C@@H](c2ccc(C)cc2)N1C(=O)c1ccc(/C=N/OCC[C@@H]2C=C[C@H](OC(C)=O)[C@@H](COC(C)=O)O2)cc1	NS1 function inh inconclusive, Pf growth 48h inconclusive, Pf growth 96h 10µM
CCOC(=O)COc1ccc(C2CC(C)=NN2c2ccccc2)cc1 (centres undefined)	none (no result: NS1 function inh)
Cc1nc(NC2=NCN(Cc3ccco3)CN2)nc2ccccc12	Pf growth 96h 1.85µM
CCOC(=O)c1c(-c2ccccc2)csc1NC(=O)CSc1nncs1	Pf growth 48h 9.3µM, Pf growth 96h inconclusive
COc1ccc(C(=O)CSc2nnc(-c3cc(C)cc(C)c3)o2)cc1	none
Cc1cc(NC(=O)C2CCCCC2)n(-c2nc3ccccc3[nH]2)n1	Pf growth 48h 9.3µM (no result: Pf growth 96h)
O=C(COC(=O)/C=C/c1cccc(Cl)c1)NC1CCCC1	none (no result: NS1 function inh, Cycloheximide cs, Shiga toxin inh)
O=C(/C=C/c1ccccc1Cl)NCc1cccs1	Cycloheximide cs 48, Shiga toxin inh 89
O=C(Nc1cccc(-c2nc3ccccc3o2)c1)c1cccnc1	none (no result: NS1 function inh)
CC1(C)OC2OC(COC(=O)c3ccccc3)C3OC(C)(C)OC3C2O1 (centres undefined)	Cycloheximide cs 31, Pf growth 96h inconclusive

Screens (PubChem BioAssay)
